The text below walks through data of PubChem BioAssay (NCATS).

Results filed as inconclusive are left out. Unmarked numbers belong to inactive results. The source made the active and inactive calls. Calls come from the whole dose curve; as a rule, active = well fitted inhibition curve with a large enough effect; inconclusive = small, poorly fitted or top-dose-only effect; inactive = flat fitted curve, though single readings scatter.
% is set by controls: 0 for no effect and ±100 for the full control effect; potency is the fitted concentration of half-maximal effect.

The experiment in a line: Primary qHTS for inhibitors of nuclear receptor binding SET domain protein 2 (NSD2) in an isogenic RCH-ACV NSD2 p.E1099K mutant (9B) (AID 1645876). Note: nearly all actives have a fitted effect of over 70% in size. The following applies: RCH-ACV (leukaemia line) NSD2 E1099K (9B) viability, CellTiter-Glo, 72 h; series mostly up to 44.9 µM; activity change, negative = viability loss: at the top concentration. On the technique in general: Quantitative high-throughput screening tests each substance at several concentrations.
With `CCCCC(=O)N(Cc1ccc(-c2ccccc2-c2nn[nH]n2)cc1)C(C(=O)O)C(C)C` (configuration not stated), the call was inactive. Same read-out and setting: for `CCCCc1nc(Cl)c(CO)n1Cc1ccc(-c2ccccc2-c2nnn[nH]2)cc1` the value was “inactive”. For the compound `COc1ccc2c(c1)CN(C(=O)CCN1CCC(Cc3ccccc3)CC1)CCS2`, the Potency is 11.2 µM (active). The same measure, in the same setting: for `C=C1C(=O)O[C@@H]2[C@H]1[C@H](O)C[C@]1(C)[C@@H](O)CC=C(C)[C@@H]21` the value was 11.5 µM (active).

Turning to `CCNC(=O)[C@@H]1CCCN1C(=O)[C@H](CCCN=C(N)N)NC(=O)[C@H](CC(C)C)NC(=O)[C@@H](CC(C)C)NC(=O)[C@H](Cc1ccc(O)cc1)NC(=O)[C@H](CO)NC(=O)[C@H](Cc1c[nH]c2ccccc12)NC(=O)[C@H](Cc1cnc[nH]1)NC(=O)[C@@H]1CCC(=O)N1`, the “activity change, negative = viability loss” value is -0.679% [at 17.3 µM]. On to `CCN(CC)Cc1cccc(/C=C/c2nc3ccc(F)cc3c(=O)n2-c2ccccc2Cl)n1`, for which the Potency was 14.5 µM (active).

Turning to `C=C(C(=O)O)C1CC2=C(C)C(=O)CC2C(C)CC1O` (configuration not stated), the Potency is 11.5 µM (active).
